# Test results as given in PubChem BioAssay (EPA / NIEHS).
# Records with an inconclusive call do not appear. Calls of active or inactive are those of the source. The calls were made as follows: active = hit-call score of the fitted dose curve at least 0.9, where 1 is the maximum; inconclusive = response in the unintended direction; inactive = score below 0.9.
# Test: ATG_Hpa5_TRANS: Attagene TRANS-FACTORIAL HepG2 Assay for human GAL4-Hpa5 Hepatocyte Transcription Factor Basal Promoter (AID 2282975);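 also: hits are increases in reporter mRNA over DMSO baseline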
# Settings: HepG2 Attagene GAL4-Hpa5 transcription reporter
# Experimental: ATG_TRANS is a cell-based, multiplexed-readout assay that uses HepG2, a human liver cell line, with measurements taken at 24 hours after chemical dosing in a 24-well plate.ATG_Hpa5_TRANS is one of 30 assay component(s) measured or calculated from the ATG_TRANS assay. It is designed to make measurements of mRNA induction, a form of inducible reporter, as detected with fluorescence intensity signals by Reverse transcription polymerase chain reaction (RT-PCR) and Capillary electrophoresis technology.Data from the assay component ATG_Hpa5_TRANS was analyzed into 1 assay endpoint. This assay endpoint, ATG_Hpa5_TRANS, was analyzed in the positive analysis fitting direction relative to DMSO as the negative control and baseline of activity. Using a type of inducible reporter, measures of mRNA for gain-of-signal activity can be used to understand the background control at the transcription factor-level as they relate to the gene . Furthermore, this assay endpoint can be referred to as a secondary readout, because this assay has produced multiple assay endpoints where this one serves a background control function. To generalize the intended target to other relatable targets, this assay endpoint is annotated to the background measurement intended target family, where the subfamily is internal marker.
# Human liver HepG2 cells are transiently transfected with multiple reporter transcription units (MRTUs) in 6-well plates using FuGene 6 reagent (Roche; 3 ml FuGene/1 mg DNA). The MRTU constructs are regulated by a cis-regulating element (promoter). […] A major difference between the CIS and TRANS system is that in CIS activities of endogenous TFs are measured, whereas the TRANS assay evaluates changes in activities of exogenous, chimeric NR-Gal4 proteins. […] At the end of 24 hour incubation, total RNA was isolated using TriZol reagent (Invitrogen). The isolated RNA is then reverse-transcribed using oligo(dT) primer and Mo-MLV reverse transcriptase (Invitrogen) with DNAse I (Ambion) treatment for 30 min. The one-tenth of the produced cDNA was amplified by PCR using Taq DNA polymerase (Invitrogen) and two reporter sequence-specific primers. The PCR products were fluorescently labeled by primer extension with 6-arboxyfluorescein (6-FAM) 5'-labeled reporter sequence-specific primer (2 min at 95 C, 20 s at 68 C and 10 min at 72 C) and these products were digested with 5U of HpaI (New England Biolabs) for 2h at 37 C. The fragments were purified using Qiaquick PCR columns (Qiagen), analyzed on an ABI 3130xL genetic analyzer (Applied Biosystems) with peak positions identified by using a set of X-rhodamine (ROX)-labeled MapMarker1000 molecular weight standards (BioVentures). The raw capillary electrophoresis data was processed using Attagraph software (Attagene).
row,SMILES,outcome
1,CCOC(=O)NCCOc1ccc(Oc2ccccc2)cc1,inactive
2,CCCCOCCOCCOCc1cc2c(cc1CCC)OCO2,inactive
3,S=C(S)NCCNC(=S)S.[Mn+2].[S-]C([S-])=NCCN=C([S-])[S-].[Zn+2],inactive
4,N#CSCSc1nc2ccccc2s1,inactive
5,CCOC(=O)[C@H](C)Oc1ccc(Oc2nc3ccc(Cl)cc3o2)cc1,inactive
6,CCNc1nc(N)nc(Cl)n1,inactive
7,S=C([S-])NCCNC(=S)[S-].[Mn+2],inactive
8,CCOC(=O)C(C)Oc1ccc(Oc2nc3ccc(Cl)cc3o2)cc1 (stereo not drawn),inactive
9,OB(O)O,inactive
10,CCN(CC)C(=O)c1cccc(C)c1,inactive
11,CCCN(CCC)C(=O)SCC,inactive
12,c1ccc(Nc2ccccc2)cc1,inactive
13,CN(C)C(=O)Nc1ccc(Cl)c(Cl)c1,inactive
14,CCCN(CCC)c1c([N+](=O)[O-])cc(C(F)(F)F)c(N)c1[N+](=O)[O-],inactive
15,COC(=O)CSc1cc(N=c2sc(=O)n3n2CCCC3)c(F)cc1Cl,inactive
16,CCCCC(CC)COC(=O)c1ccccc1C(=O)O (stereo not drawn),inactive
17,COC(=O)c1ccc(I)cc1S(=O)(=O)NC(=O)Nc1nc(C)nc(OC)n1,inactive
18,COC(=O)c1cccc(C)c1S(=O)(=O)NC(=O)Nc1nc(OCC(F)(F)F)nc(N(C)C)n1,inactive
19,CCSC(=O)N(CC(C)C)CC(C)C,inactive
20,CCCCOC(=O)C(C)Oc1ccc(Oc2ccc(C(F)(F)F)cn2)cc1 (stereo not drawn),inactive
21,CCCCCOC(=O)COc1cc(N2C(=O)C3=C(CCCC3)C2=O)c(F)cc1Cl,inactive
22,CCN(Cc1c(F)cccc1Cl)c1c([N+](=O)[O-])cc(C(F)(F)F)cc1[N+](=O)[O-],inactive
23,COC(=O)c1c(Cl)nn(C)c1S(=O)(=O)NC(=O)Nc1nc(OC)cc(OC)n1,inactive
24,CCCOC(=O)c1ccc(C(=O)OCCC)nc1,inactive
25,CCOC(=O)COc1cc(-n2ncc(C(F)(F)F)c(C)c2=O)c(F)cc1Cl,inactive
26,Oc1ccc(C(c2ccc(O)cc2)C(Cl)(Cl)Cl)cc1,inactive
27,CCCCOC(=O)[C@@H](C)Oc1ccc(Oc2ccc(C(F)(F)F)cn2)cc1,inactive
28,COCCO,inactive
